We go through 40 sequences from the OligoGym collection.
Note: reference of the scale not given here.

The target of the first assay is MIER1. Description: pooled miR-30 sensor sort-seq; sequence = guide strand. As to conditions: shRNA.
On to TACTGTTTGATGCAGTTGGGGG, for which the sensor-assay potency score (higher = more potent) is -0.856.

As to TTAATCTTCTCAATGCTTCTTC, the sensor-assay potency score (higher = more potent) was 0.934.

Consider TTAATATTTCACCTGGTCCATT, for which the sensor-assay potency score (higher = more potent) is -1.02.

TTCGTCTAGAAGACGATCCATG showed a sensor-assay potency score (higher = more potent) of -1.5.

With TTGTGATGGATCATCATTGGAA, the sensor-assay potency score (higher = more potent) was -0.466.

Take TATAATCTTCATCTTCTTCAGA: the sensor-assay potency score (higher = more potent) was -0.137.

The sequence TTATCTTCTGGTAAGTACTCAG returned a sensor-assay potency score (higher = more potent) of -0.171.

Sequence AATTTCTACACTCTTCCTCTGT yielded a sensor-assay potency score (higher = more potent) of 0.0886.

As to TATAATCACTTTATCTTCTGGT, the sensor-assay potency score (higher = more potent) is 0.758.

TAGTCGAACAGTACTACCATAA: the sensor-assay potency score (higher = more potent) was -1.32.

In turn, TTCTTCTTTCCAAATCGTGTTT returned a sensor-assay potency score (higher = more potent) of -0.957.

Consider ATCATCAAAATCATGAACCAGC, for which the sensor-assay potency score (higher = more potent) was -0.377.

Another assay addresses MIOX. Described as above. Conditions: shRNA.
Take TGCATGAGCTTGTAGGTGGTGA: the sensor-assay potency score (higher = more potent) is -0.613.

In the case of TTGGGGAAATCTACGTCCGGGT, the sensor-assay potency score (higher = more potent) is -0.845.

TACATCCCGAGCTCTGTGCTGT returned a sensor-assay potency score (higher = more potent) of -0.811.

Sequence TGTGCTGTATCGAGGATCCTGG yielded a sensor-assay potency score (higher = more potent) of -0.757.

Sequence TCTGGGTCCACATCAGGTCGGT registered a sensor-assay potency score (higher = more potent) of -0.363.

Take TTCTTGTAGGAGAAGCCCCCAA: the sensor-assay potency score (higher = more potent) is -0.777.

For the sequence TTGGTGTAGAGGTCGAACTTGT, the sensor-assay potency score (higher = more potent) is -0.568.

In the case of TTGTAGGTGGTGAAGACACGGT, the sensor-assay potency score (higher = more potent) was -0.626.

In the case of TCGAACTTGTTGAACTCCCGCA, the sensor-assay potency score (higher = more potent) is -0.101.

The sequence TTGTTAAACTTCATCACCTGGT gave a sensor-assay potency score (higher = more potent) of -0.0605.

With TTTTCTTGTAGGAGAAGCCCCC, the sensor-assay potency score (higher = more potent) is -0.0971.

For TCCATGACTGTCATTTTCTTGT, the sensor-assay potency score (higher = more potent) was -1.1.

The next assay has as its target MIP. The description is as above. Conditions: shRNA.
As to TTCAGTTCAACAGGTTCCCCTG, the sensor-assay potency score (higher = more potent) is -0.987.

Consider TCGTATGTGGCAAAGATGCAGA, for which the sensor-assay potency score (higher = more potent) is -0.993.

TTCCTCGGACAGCAGGTGGGGT had a sensor-assay potency score (higher = more potent) of -1.18.

For TTGTCCATTGGAGACATCGGGT, the sensor-assay potency score (higher = more potent) is -0.903.

With TAACGCTATACAGCACAGCGGC, the sensor-assay potency score (higher = more potent) is -1.18.

Take TCTCTCAGAAATACTCTTGAGC: the sensor-assay potency score (higher = more potent) is -0.614.

TGAGGACAGACAGTCTCTCAGA had a sensor-assay potency score (higher = more potent) of -1.25.

TTGAGTGCTAGGTTTCCTCGGA displayed a sensor-assay potency score (higher = more potent) of -0.0163.

As for TGAGTGCTAGGTTTCCTCGGAC, the sensor-assay potency score (higher = more potent) is -0.712.

TAGGTTTCCTCGGACAGCAGGT returned a sensor-assay potency score (higher = more potent) of -0.243.

On to TCAGAAATACTCTTGAGCCGGG, for which the sensor-assay potency score (higher = more potent) is 0.442.

For the sequence TGTCCATTGGAGACATCGGGTT, the sensor-assay potency score (higher = more potent) is -1.24.

The next assay deals with MIS12. The assay is described as above. As to conditions: shRNA.
As for TTTATCTTCAGGAAGCAAGATG, the sensor-assay potency score (higher = more potent) was -0.586.

TTCAGTCTTGTACTTCTCCTGT registered a sensor-assay potency score (higher = more potent) of 0.0481.

Consider TATGATTCTACTTTTTGACAGG, for which the sensor-assay potency score (higher = more potent) is -0.668.

As for TTGAAATGCAATGTAGATCCGA, the sensor-assay potency score (higher = more potent) came out at 0.852.
